Data published in PubChem BioAssay AID686970 (National Center for Advancing Translational Sciences (NCATS), 2013).
Among all 360,000 compounds or so, about 6,000 (1.7%) were called active. About 8% were inconclusive and are not listed. This is one part of a sample in which actives are shown more often than they occur. A number with no mark means an inactive call. The call rests on the fitted dose curve; in most records, active means well fitted cell-killing curve with a large enough effect; inconclusive means small, poorly fitted or top-dose-only effect, or effect the other way; inactive means flat fitted curve, though single readings scatter.

Experiment: qHTS for induction of synthetic lethality in tumor cells producing 2HG: qHTS for the HT-1080-NT fibrosarcoma cell line; further: nearly all actives have a fitted effect of over 55% in size
Conditions: HT-1080-NT fibrosarcoma viability, CellTiter-Glo ATP luminescence, 48 h; series mostly up to 46.1 µM; activity, negative = less viability: at the top concentration
Text: Unbiased genomic sequencing for 22 glioma genomes found recurrent mutation of IDH1 on chromosome 2q33, a gene encoding the cytosolic isoform of IDH1 associated with the tricarboxylic acid cycle (TCA) that catalyzes the oxidative decarboxylation of isocitrate, yielding alpha-ketoglutarate and CO2 via NADP+ to NADPH conversion. Subsequent studies confirmed the recurrent IDH mutations in up to 70% of secondary gliomas and in 10% of AML cases. In addition, the somatic mutation of cancer-associated IDH1 is a point mutation resulting in various amino-acid substituents at Arginine132 (IDH1 R132), a key residue found in the enzyme's active site that when mutated, results in the loss-of-function in metabolizing isocitrate but confers a gain-of-function to produce the oncometabolite 2-hydroxyglutarate (2HG). This in effect defines IDH1 as an oncogene and provides an extraordinary opportunity to discover chemical probes against mutant IDH1 that may translate into much needed new therapies for glioma and AML patients.
This assay aims to perform a synthetic lethal screen for chemical probes specific for 2HG-producing tumor cells using matched paired cell lines (1) HT-1080-NT fibrosarcoma cell line that overproduces 2HG and (2) HT-1080-IDH1KD cell line which has IDH1 expression knocked-down. Desirable compounds are toxic to the NT fibrosarcoma cells but not to the IDH1KD cell line. The data in this AID corresponds to the results of the qHTS against the HT-1080-NT fibrosarcoma cell line.
[1] Dang L, Jin S, Su SM. IDH mutations in glioma and acute myeloid leukemia. Trends of Mol Med. 2010; 16(9): 387-97.
[2] Dang L et al. Cancer-associated IDH1 mutations produce 2-hydroxyglutarate. Nature. 2010; 465(7300):966.
NIH Molecular Libraries Probe Production Centers Network [MLPCN]
NIH Chemical Genomics Center [NCGC]
Assay Submitter (PI): Lenny Dang Ph.D., Agios Pharmaceuticals
Suspensions of trypsinized HT-1080-NT cells were dispensed into white, tissue culture-treated, solid 1536-well plates at 5uL/well (750 cells/well final concentration) in RPMI medium supplemented with 5% FBS. Plates were incubated at 37 degrees C for 2 hours, after which 23 nL of compounds or DMSO were delivered to each well using a pin tool. Plates were then incubated at 37 degrees C for an additional 48 hours. CellTiter-Glo viability reagent (Promega) was dispensed into wells (2.5uL/well) and incubated at room temperature for 10 minutes. The plates were measured on a PerkinElmer ViewLux plate reader for luminescent signal (clear filter, 1 sec exp). DMSO-treated control wells and media-only (no cells) control wells were used to normalize %Activity of identified toxic compounds; DMSO-treated wells corresponded to 0%Activity (100% viability), while media-only controls were used to normalize 100%Activity (0% viability).
Concentration-response curves were fitted to the signals arising from the resulting luminescence. The concentration-effect curves were then classified based on curve quality (r2), response magnitude and degree of measured activity, and compounds were subsequently categorized based on their curve class.
Potency means the concentration at half of the fitted maximal effect.

Compound	Potency	activity, negative = less viability [%]
O=C(Nc1ccccc1Cl)/C(Cl)=C(\Cl)S(=O)c1ccccc1 (stereo unspecified)	20.6 µM (active)	
C[C@@H]1CN([C@@H](C)CO)C(=O)c2cc(Br)cnc2O[C@@H]1CN(C)C(=O)C1CCCCC1		5.55
C=CC(=O)OCCOCCOCCOCCOC(=O)C=C	20.6 µM (active)	
O=C(NC1CCCCC1)c1ccc(-c2ccc(Cl)cc2)o1	18.4 µM (active)	
CS(=O)(=O)N1CCCCC1c1cc(C(=O)NCc2ccccc2)no1 (stereo unspecified)		23.6
CC1(C)CCc2cc(S(=O)(=O)N3CCN(c4nc(-c5cccs5)nc5ccccc45)CC3)ccc2O1		21.5
CCc1c(N=O)c(-c2ccccc2)n(O)[n+]1[O-]		-3.38
CCc1nc2ccc(C(=O)NCCNC(C)=O)cn2c1N(CC)Cc1cccc(Br)c1		25.8
NC1=CC(=O)C(=O)c2cccnc21	25.9 µM (active)	
COC(=O)C[C@H]1C=C[C@@H](NS(=O)(=O)c2ccc(C)cc2)[C@@H](CO)O1		22.6
Cc1ccc(NS(=O)(=O)c2ccc(C(C)(C)C)cc2)cn1		1.12
O=C(CSc1nc(Nc2ccccc2)nc(N2CCOCC2)n1)Nc1cc(Cl)ccc1O	16.4 µM (active)	
CC(Nc1nc(C(F)(F)F)nc2ccccc12)c1cccs1 (stereo unspecified)	20.6 µM (active)	
COc1ccc(C(O)c2nc(-c3ccc(OC)nc3)cs2)cc1 (stereo unspecified)		1.33
Cc1cc(C)cc(OCC(=O)NCc2cc(C)nc3ccccc23)c1		-3.23
CC(C)C[C@H]1CNC(=O)C(=O)N1C[C@@H]1CCCN1C[C@H](Cc1ccccc1)N1C[C@H](CC(C)C)N(CC2CCCCCC2)C(=O)C1=O		23
CCCCN1C(=O)C(CC(=O)NCc2cccs2)CC(C(=O)N2CCCCCC2)=C1C (stereo unspecified)		-1.24
Cc1ccc(OCC(=O)Nc2ccc(N3CCN(C(=O)c4ccco4)CC3)cc2)c(C)c1		-2.23
CCOc1ccccc1NC(=O)Cn1ncc2ccc([N+](=O)[O-])cc21		-2.56
CCc1nc2ccc(C(=O)Nc3ccc(OC)c(OC)c3)cn2c1N(C)C(=O)c1cccc(OC)c1		21.7
Cc1ccc(Cc2c(-c3ccco3)nc3ccc(Cl)cn23)cc1	23.1 µM (active)	
COc1ccc([C@H]2C[C@@H](n3cc(COC(=O)c4ccccc4)nn3)[C@H](O)CN2C(=O)c2cccs2)cc1		-16.2
O=C1CCC(C(=O)OCC(=O)Nc2ccc(OC(F)F)cc2)=NN1		-0.926
CCOc1ccc(Cn2nnc(C(=O)Nc3ccc(OC)cc3OC)c2N)cc1		-2.78
Clc1ccccc1Nc1nc(NCc2cccs2)nc2ccsc12		6.31
Cc1nc2ccccc2nc(C)c1=NOCc1ccc(Cl)cc1Cl		3.79
